In the library only some 2.5% were active in any assay of this set; here they are far more common.
p53ts 39C kill: cytotoxicity in p53ts cells at nonpermissive temperature. H1299-p53A138V viability at 39C, ATP luminescence, 24 h. AID 902. 130,000 tested, 1.5% active. Potency, µM (series often up to 46.1 µM), for the others: at the highest dose activity change, negative = cell killing, hits mostly cytotoxic; also: % is scaled to controls: 0 for no effect and ±100 for the full control effect; nearly all actives have a fitted effect of over 55% in size
IkB sig inh: inhibitors of IkB signaling in ABC-DLBCL cells; ABC-DLBCL IkBa-CBG/CBR dual luciferase ratio, 4 h; response scale: scaled: untreated 0%, proteasome inhibitor 100%; Potency, µM (top dose mostly 57.1 µM), for the others: at the highest dose IkBa stabilization activation; 110,000 tested, 0.04% active; AID 445; active = well fitted curve in the direction sought with a large enough effect in the signal ratio, not every such curve was filed as active; inconclusive = small, poorly fitted or top-dose-only effect, or a change in a side signal; the % refers to the signal ratio;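 also: the direction sought is a rising ratio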
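Luminescence ratio of IκBα-fused green versus native red beetle luciferase in OCI-Ly3 cells, 4 h post-doxycycline with compound; red signal alone, scaled from basal (0%) to zero light (-100%), flagged nonspecific or cytotoxic effects.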
Caspase-7 inhib: allosteric or competitive inhibitors of human caspase-7; 75,000 tested, 0.02% active; Potency, µM (highest dose often 57.5 µM), inactives show top-dose activity change, negative = inhibition, most hits filed as inhibitors; recombinant caspase-7, Ac-DEVD-AFC fluorescence rate; P55210; active = well fitted inhibition curve with a large enough effect in the main read-out, with a control signal flat, not every such curve was filed as active; inconclusive = small, poorly fitted or top-dose-only effect, or a change in a side signal; also: % of control where 0% means no effect
FLuc inh: inhibitors of firefly luciferase; purified firefly luciferase, luminescence, 8 min; Potency, µM (doses to about 57.1 µM), for inactives: at the highest dose activity change, negative = inhibition, actives largely listed as inhibitors; 72,000 tested, 2.2% active; also: % is scaled to controls: 0 for no effect and ±100 for the full control effect; nearly all actives have a fitted effect of over 40% in size
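Substrate buffer containing 10 uM ATP (pH 7.2 imidazole, Mg2+, KCl, detergent, BSA) is dispensed, compound pinned in, then luciferase/luciferin detector mix added. After 8 min at ambient temperature, light output is measured.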
p53ts 32C tox: kills p53ts cells at the permissive temperature. Potency, µM (series often up to 46.1 µM), without a hit: top-dose activity change, negative = cytotoxicity, hits mostly cytotoxic. 130,000 tested, 0.93% active. H1299-p53A138V at 32C, ATP luminescence viability, 24 h;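 also: 0% = DMSO and -100% = full killing by reference compound; nearly all actives have a fitted effect of over 55% in size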
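Cells: H1299 p53ts (A138V), 600/well, pre-incubated 16–30 h at 37C. Cpd up to 46 uM, 24 h, 32C. Readout: ATPlite luminescence, 20 min RT. Normalization: DMSO vs tamoxifen 100 uM. AC50 by Hill equation.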
Caspase-1 inhib: blocks human caspase-1 allosterically or competitively. Potency, µM (top dose mostly 57.5 µM), without a hit: top-dose activity change, negative = inhibition, usual class: inhibitors. Caspase-1 enzyme, Ac-WEHD-AFC fluorogenic rate. 75,000 tested, 0.03% active. P29466;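 also: plate controls were vehicle for no effect and no substrate for full effect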
* marks the source's active call; other numbers are inactive results; ? = inconclusive; . = not tested or not shown; ! = not active in a repeat; [ ] = dose if it differs, or a comment. Unless noted, calls follow the shape of the dose curve; as a rule, active = well fitted curve in the direction sought with a large enough effect; inconclusive = small, poorly fitted or top-dose-only effect, or another doubt; inactive = no such curve, though single readings can be large; an effect the other way counts as inactive or inconclusive. Potency is read from the fitted curve at half-maximal effect.

SMILES | p53ts 39C kill | IkB sig inh | Caspase-7 inhib | FLuc inh | p53ts 32C tox | Caspase-1 inhib
O=C(c1ccco1)[C@@H]1[C@@H]2C(=O)N(c3ccc(Br)cc3)C(=O)[C@@H]2C2c3ccccc3C=CN21 (some centres not stated) | -8% | ? | ? | -12% | 2% | .
COc1ccc2oc(=O)c(C(=O)Nc3cccc(C(=O)O)c3)cc2c1 | 5µM* | ? | . | . | 7.9µM* | .
O=C(NCCCN=C1NS(=O)(=O)c2ccccc21)c1ccc(S(=O)(=O)N2CCCCC2)cc1 | 8% | 2% | -1% | -1% | 8% | 2%
COC(=O)[C@H](Cc1ccccc1)NC(=O)NCCc1ccc(S(N)(=O)=O)cc1 | 8% | -1% | 1% | 2% | 1% | -2%
CCC(=O)NCCc1nc2cc(NC(=O)c3cccc(Br)c3)ccc2n1C | 10µM* | 17% | . | . | 13µM* | .
Cc1cc(N2CCCCC2)n2nc(C)c(-c3ccccc3)c2n1 | 4% | -2% | -8% | -1% | -3% | -12%
O=C(Nc1cccc(-c2nc3cccnc3s2)c1)c1ccco1 | -15% | ? | 1% | 20µM* | -29% | 0%
CCCCN(CC)S(=O)(=O)c1ccc(C(=O)Nc2nnc(-c3ccccc3Cl)o2)cc1 | -11% | 1% | -4% | 2% | 1% | -1%
COc1ccc(-c2csc(/C(C#N)=C/Nc3ccc4c(c3)OCCO4)n2)cc1 | -4% | . | . | . | -24% | .
COc1ccc(/C=C/C(=O)Nc2cc(C(F)(F)F)ccc2Cl)cc1OC | 3% | . | . | . | . | .
COc1cccc(-c2cc(C(=O)Nc3ccccc3SC)no2)c1 | -15% | ? | 0% | 20µM* | -9% | -1%
c1ccc(CN2CCC3(CC2)Nc2ccccc2CO3)cc1 | 16% | 2% | 0% | 0% | -2% | 3%
Cc1ccc(OCC(=O)Nc2cccc(C)n2)c(C)c1 | ? | 0% | -2% | 16µM* | ? | -4%
COc1ccc2cc3c(N)nn(C(=O)Cc4ccccc4OC)c3nc2c1 | -29% | ? | -2% | -1% | -4% | -4%
Cc1ccc2nc(-c3cccc(N)c3)[nH]c2c1 | 11µM* | . | . | . | 14µM* | .
CNC1=C(Br)C(=O)c2ccncc2C1=O | 2µM* | . | ? | . | 0.79µM* | ?
O=C(COC(=O)c1cnccn1)c1ccc(Br)cc1 | -6% | 3% | 0% | -22% | -5% | 1%
CC(=O)Nc1ccc(SCC(=O)c2cc(C)n(Cc3cccs3)c2C)cc1 | 2.5µM* | 0% | -4% | -3% | 2.5µM* | -1%
CCOC(=O)C1=C(C)NC2=C(C(=O)C(C(=O)OCC)C(c3ccco3)C2)C1c1ccccn1 (configuration not stated) | 7% | 0% | ? | 1% | 4% | .
Cc1nnc(SCCn2c(N3CCCC(C)C3)nc3c2c(=O)n(C)c(=O)n3C)s1 (configuration not stated) | 6.3µM* | 3% | -1% | 2% | 5µM* | -2%
N#Cc1cc2c(nc1SCc1nc3ccccc3[nH]1)CCC2 | 5µM* | ? | -13% | 4µM* | 4µM* | -12%
Cc1cc(C(=O)CSc2nc3ccc(Cl)cc3[nH]2)c(C)n1C | -30% | ? | -25% | -6% | 8% | ?
CCCCCc1nn2cc(-c3ccccc3)nc2s1 | 10µM* | ? | . | . | ? | .
CC1CCCN(C(=O)CSc2c3c(nc4cc(Cl)ccc24)CCCC3)C1 (configuration not stated) | ? | 9% | . | . | 25µM* | .
CCn1c(SCc2ccccc2Cl)nc(=O)c2c(C(=O)OC)cc(C3CC3)nc21 | 13µM* | ? | . | . | 10% | .
SMILES | p53ts 39C kill | IkB sig inh | Caspase-7 inhib | FLuc inh | p53ts 32C tox | Caspase-1 inhib
CCCCN(C)S(=O)(=O)c1ccc(C(=O)Nc2ccc(-c3nc4ccc(C)cc4s3)cc2)cc1 | -6% | -4% | . | . | 0% | .
Nc1cccc(-c2nc3ccccc3[nH]2)c1 | ? | 8% | -3% | 13µM* | ? | -5%
CCN(CC)c1ccc2c(c1)C(=O)N(C)C2=O | 5% | 1% | -12% | -9% | 6% | -11%
CCSc1ncc(Cl)c(C(=O)Nc2cccc(Cl)c2)n1 | -21% | 0% | . | . | -13% | .
COc1ccc(/C=C/C(=O)c2cccs2)cc1OC | 16µM* | . | 2% | . | 13µM* | 3%
CCCCS(=O)(=O)/C=C\C1C2C=CC(C2)C1S(=O)(=O)CCCC (configuration not stated) | -3% | 0% | 2% | 6% | -1% | 1%
Cc1ccc2c(CC(=O)Nc3ccc(N4CCN(C)CC4)cc3C)coc2c1 | ? | 2% | 1% | 6.3µM* | ? | -2%
COc1ccc(CNCCC(c2ccccc2)c2ccc3c(c2)OCO3)cc1 (configuration not stated) | 16µM* | ? | . | . | ? | .
CC(C)Oc1cccc(-c2cc(C(=O)N3CCN(S(C)(=O)=O)CC3)c3ccccc3n2)c1 | ? | 0% | -5% | 5µM* | ? | -3%
CC(C)(C)n1ncc2c(=O)n(CC(=O)Nc3ccc(Cl)cc3)cnc21 | -20% | 6% | -2% | -1% | -7% | 1%
O=S1(=O)N=C(Nc2ccc(N3CCOCC3)cc2)c2ccccc21 | -12% | -1% | 0% | 13µM* | -13% | -1%
CCc1nnc(NC(=O)c2c(OC)cccc2OC)s1 | 4% | 1% | 1% | 4% | 6% | 2%
Cc1ccc(-n2ncc3c(N4CCN(C)CC4)ncnc32)cc1Cl | ? | ? | . | . | -7% | .
CCCCN(CC)C(=O)Nc1ccc2c(c1)N(C)C(=O)c1ccccc1S2 | 25µM* | ? | . | . | 0% | .

Source: PubChem BioAssay (National Center for Advancing Translational Sciences (NCATS))
